# Reference: publication PMC4336329 (PLoS ONE, 2015)
# Hit rate of the full screen: of about 310,000 compounds, about 14,000 (4.5%) showed an effect of 50% or more. Effects have a minus sign here. The sample as a whole holds a higher share of strong results than the screen did.
# Target: human ether-à-go-go-related gene (hERG) potassium channel (human, UniProt Q12809)
# Assay: primary screen, population patch clamp on CHO cells stably expressing hERG; higher = less effect of the substance
# 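Note: peak tail current of the secondary pulse compared with the same well before compound.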
# human ether-à-go-go-related gene (hERG) potassium channel, sequence (Q12809 whole entry, looked up): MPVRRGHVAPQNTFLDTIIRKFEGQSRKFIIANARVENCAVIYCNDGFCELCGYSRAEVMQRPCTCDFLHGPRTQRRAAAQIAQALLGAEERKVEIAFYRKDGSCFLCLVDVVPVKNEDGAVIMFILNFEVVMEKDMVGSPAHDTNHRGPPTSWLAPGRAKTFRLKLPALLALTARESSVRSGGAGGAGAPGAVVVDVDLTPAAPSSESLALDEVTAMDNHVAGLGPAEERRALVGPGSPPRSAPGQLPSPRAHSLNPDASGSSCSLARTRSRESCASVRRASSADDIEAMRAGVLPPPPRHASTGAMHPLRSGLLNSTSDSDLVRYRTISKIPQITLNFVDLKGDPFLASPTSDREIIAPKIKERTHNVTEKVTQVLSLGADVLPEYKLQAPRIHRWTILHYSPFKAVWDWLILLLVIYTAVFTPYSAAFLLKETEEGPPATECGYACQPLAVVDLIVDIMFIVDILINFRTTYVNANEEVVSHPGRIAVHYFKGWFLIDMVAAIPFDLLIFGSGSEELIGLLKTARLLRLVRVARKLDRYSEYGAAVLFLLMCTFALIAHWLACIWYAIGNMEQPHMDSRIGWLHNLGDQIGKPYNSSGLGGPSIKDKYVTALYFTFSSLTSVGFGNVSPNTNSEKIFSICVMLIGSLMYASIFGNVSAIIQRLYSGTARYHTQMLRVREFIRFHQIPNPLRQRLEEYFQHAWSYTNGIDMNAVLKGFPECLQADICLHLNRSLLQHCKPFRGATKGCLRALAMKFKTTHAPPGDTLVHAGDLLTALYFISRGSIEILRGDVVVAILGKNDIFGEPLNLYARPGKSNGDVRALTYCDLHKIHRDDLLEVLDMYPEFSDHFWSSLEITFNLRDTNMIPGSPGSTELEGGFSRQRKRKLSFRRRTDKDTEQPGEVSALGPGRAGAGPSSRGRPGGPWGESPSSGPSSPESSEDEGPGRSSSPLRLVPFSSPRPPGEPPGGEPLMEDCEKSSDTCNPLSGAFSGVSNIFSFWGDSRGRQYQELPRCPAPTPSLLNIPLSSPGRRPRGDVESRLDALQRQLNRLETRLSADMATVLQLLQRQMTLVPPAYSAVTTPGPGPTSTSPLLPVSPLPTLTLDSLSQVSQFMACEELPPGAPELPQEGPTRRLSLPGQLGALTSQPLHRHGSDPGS
row,Compound,"hERG current change (%, negative = inhibition) at 10uM"
1,C=CCNc1oc(-c2cccs2)nc1S(=O)(=O)c1ccccc1,-24.7%
2,Fc1ccccc1CSc1nnc(-c2cnccn2)n1Cc1ccco1,-11.2%
3,O=C(O)c1cccc(S(=O)(=O)N2CC=C(c3ccccc3)CC2)c1,-4.64%
4,N=c1c(C(=O)NC2CCCCC2)cc2c(=O)n3ccccc3nc2n1Cc1cccnc1,-73.3%
5,COc1ccc(S(=O)(=O)N2CCCCCC2)cc1C(=O)N1CCN(c2ccccc2C)CC1,-48%
6,CCn1nccc1C(=O)Nc1nc2ccccc2n1CCN1CCCCC1,-39.8%
7,O=Cc1cn(-c2ccccc2)nc1-c1ccc2c(c1)OCCO2,-0.855%
8,COc1ccc(-c2ccc(SCc3cccnc3)nn2)cc1OC,29%
9,c1ccc2c(NCC3CCCO3)nc(-c3ccncc3)nc2c1 (stereo not drawn),-14.6%
10,COC(=O)c1ccc(N2CCOCC2)c(NC(=O)c2ccco2)c1,1.95%
11,O=C(Cn1ncc2c(=O)oc3ccccc3c21)NCCN1CCN(c2ccccc2F)CC1,-28.4%
12,CCOCC(=O)N1CCN(c2ccc([N+](=O)[O-])cc2)CC1,-71.8%
13,CCOC(=O)c1cc2sc(C)cc2n1CC(=O)N1CCN(C(=O)c2ccco2)CC1,-8.61%
14,Cc1nc2ccccc2c2oc(C(=O)N3CCC(N4CCCCC4)CC3)cc12,-38.8%
15,O=C(CNC(=O)c1cccc(Br)c1)N/N=C/c1ccc[nH]1,22.5%
16,CCc1nn(CC(=O)NCCc2ccc(S(N)(=O)=O)cc2)c(=O)c2cc3sccc3n12,20.1%
17,COc1ccccc1OCC(=O)N/N=C1/C=C(C)CC1,-3.82%
18,CC(C)CCNCC(O)CON=C1c2ccccc2-c2ccccc21 (stereo not drawn),-32.2%
19,CCOC(=O)c1c(C)n(C)c2ccc(OCC(O)CNC(CC)CO)cc12 (stereo not drawn),-7.11%
20,Cc1ccc(C)c(N2CCN(c3ccncc3N)CC2)c1,-47.8%
21,CCOc1ccc(CN2CCN(Cc3c(C)nn(CC)c3C)CC2CCO)cc1 (stereo not drawn),-45%

row,Compound,"hERG current change (%, negative = inhibition) at 10uM"
1,COc1cccc2c(N/N=C/c3ccc(O)c(O)c3)cc(C)nc12,18.9%
2,Cc1cc(C)c2nc(N3CCC(C(=O)NCc4ccccn4)CC3)sc2c1,-25.3%
3,COc1ccc(CN2CCC(c3nc4ccc(Cl)cc4[nH]3)CC2)cc1,-76.3%
4,O=C(c1ccc(F)cc1)c1cn(Cc2ccc(F)cc2)c2cc3c(cc2c1=O)OCCO3,-71.1%
5,CC(N=Cc1cc([N+](=O)[O-])ccc1O)c1ccccc1 (stereo not drawn),11.7%
6,Cn1cnc(S(=O)(=O)N2CCN(c3ccccc3)CC2)c1,17.3%
7,CC(=O)Nc1c2c(nn1-c1cccc(Cl)c1)CS(=O)(=O)C2,-16.8%
8,CN(C)CCCN(C(=O)c1ccc([N+](=O)[O-])s1)c1nc2cc3c(cc2s1)OCCO3.Cl,-71.3%
9,O=C(O)CC1SC(=O)N(Cc2ccccc2)C1=O (stereo not drawn),21%
10,COc1cccc(CNCCO)c1OCc1ccc(Cl)cc1.Cl,-18%
11,CCOc1ccccc1NC(C)C(=O)Nc1cc(C(F)(F)F)ccc1N1CCOCC1 (stereo not drawn),-6.23%
12,COC(=O)C1=C(C)N(Cc2ccccc2)C(=O)N[C@H]1c1ccco1,5.95%
13,COc1ccc(/C=C(\NC(=O)c2ccc([N+](=O)[O-])cc2)C(=O)NCCN2CCOCC2)cc1,-70.7%
14,OC1(c2ccc(Cl)cc2)CCN(Cc2nc(-c3cnccn3)no2)CC1,-1.35%
15,CCC1CCCCN1CCCNC(=O)c1ccc(CS(=O)(=O)c2ccccc2C)o1 (stereo not drawn),-26.5%
16,O=C(CN1CCN(c2ccccc2F)CC1)NCc1ccccc1,-0.288%
17,O=C1CC(=O)Nc2cc(S(=O)(=O)N3CCN(c4ccc([N+](=O)[O-])cc4)CC3)ccc2N1,-66.8%
18,O=C(Nc1nc2ccccc2n1CCN1CCOCC1)c1ccc(Cl)cc1,1.72%
19,CCC(NC(=O)c1cc(COc2cncc(Cl)c2)on1)c1ccncc1 (stereo not drawn),8.75%
20,O=C(Cc1ccc(F)cc1)N1CCC(CC2CC(c3ccc(Cl)cc3)=NO2)(C(=O)NCC2CCCCC2)CC1 (stereo not drawn),-72.3%
21,CCC(C)NCC(=O)Nc1ccc([N+](=O)[O-])cc1C(=O)Nc1ccccc1F (stereo not drawn),-34.7%

row,Compound,"hERG current change (%, negative = inhibition) at 10uM"
1,CCN(CC)S(=O)(=O)c1ccc(Oc2ccccc2OC)cc1,-65.3%
2,CC(C)N(C(=O)CSc1nc(COc2ccccc2)nc2ccccc12)C(C)C,-4.66%
3,Cc1nn(Cc2ccccc2)c(Cl)c1/C=C/C(=O)OC(C)C(=O)N1CCCC1 (stereo not drawn),18.7%
4,COc1ccc(Cc2noc(CN3CCC(c4ccncc4)CC3)n2)cc1OC,-20%
5,CC1SC(c2ccccc2)N(CC(O)c2ccc([N+](=O)[O-])cc2)C1=O (stereo not drawn),-80.6%
6,COc1ccc(C(=O)NC2CC2)cc1OC1CCN(Cc2ccc(Cl)cc2)CC1,-78.8%
7,COc1ccc(OC)c(CN2CCCC(C(=O)c3ccccc3SC)C2)c1 (stereo not drawn),-75.9%
8,Cc1cccc(N2CCN(C(=O)COc3ccc4c(C)cc(=O)oc4c3C)CC2)c1C,13.6%
9,CCc1cc(CNC(=O)c2cccc(OC3CCN(S(C)(=O)=O)CC3)c2)on1,-70.3%
10,NC(=S)N/N=C1\CC(n2nnn(-c3cccc(Cl)c3)c2=S)C2COC1O2 (stereo not drawn),-26.8%
11,O=C1CCN(Cc2cccnc2)CCN1[C@H](CO)c1ccccc1,16%
12,CCOC(=O)C1CCN(C(=O)CN2C(=O)c3ccccc3Sc3ncccc32)CC1,6.06%
13,Cc1ccc(CSCC(=O)N/N=C/c2cccc(OC3CSC3)c2)cc1,11.4%
14,COc1ccc(OC)c(NC(=O)COC(=O)c2ccc(S(=O)(=O)N3CCOCC3)cc2)c1,-15.3%
15,Cc1ccc(C(=O)N/C(=C/c2ccccc2)C(=O)NCc2ccncc2)cc1,-65.2%
16,CN1CCN(c2ccccc2NC(=O)COc2ccc(C3CCCCC3)cc2)CC1,16.8%
17,COc1ccc(CC(=O)Nc2ccc(N3CCOCC3)cc2)cc1S(=O)(=O)N1CCOCC1,0.936%
18,CC(C)CNC(=O)c1ccccc1-c1ccccc1C(=O)O,19.5%
19,Clc1cc(Br)ccc1OCCN1CCOCC1.O=C(O)C(=O)O,-2.95%
20,CC(OC(=O)c1ccccc1C(=O)N(C)c1ccccc1)C(=O)Nc1ccccc1[N+](=O)[O-] (stereo not drawn),-45.5%
21,CC(C)N(C(=O)COC(=O)c1ccc(O)cc1)C(C)C,-1.54%

row,Compound,"hERG current change (%, negative = inhibition) at 10uM"
1,O=C1c2ccccc2C(=O)N1CCCc1nc2ccccc2c(=O)n1CCCn1ccnc1,-65%
2,Cc1ccc([N+](=O)[O-])cc1NC(=O)CN1CCCCC1,-11.7%
3,CC(C)CCCC(C)NC(=O)c1cc(S(=O)(=O)N2CCCCC2)ccc1N1CCOCC1 (stereo not drawn),-36.8%
4,CSc1nnc(CNC(=O)c2ccccc2)n1-c1cccc(C)c1,-6.07%
5,CC1(C)Cc2nc3sc4c(N(CCO)CCO)ncnc4c3cc2CO1,3.56%
6,O=C(Oc1c(Cl)cc(Cl)c2cccnc12)c1cccs1,1.95%
7,CCN(CC(=O)NCc1ccc(F)cc1)C(=O)c1ccc(C(=O)c2ccccc2)cc1,-42.3%
8,CC(=O)c1cccc(CN2CCCC(N3CCN(c4ccccc4F)CC3)C2)c1 (stereo not drawn),-35.3%
9,COc1ccc(OC)c(NC(=O)NNC(=O)c2cc3occc3[nH]2)c1,14.3%
10,C=CCCC(=O)Nc1nc(C)c(-c2csc(Nc3ccccc3OC)n2)s1,3.6%
11,COCCNC(=S)N1CCC(c2nc(-c3ccc(N(C)C)cc3)no2)CC1,-12.9%
12,Cc1[nH]c(=O)[nH]c(=O)c1S(=O)(=O)N1CCOCC1,3.26%
13,Br.CCn1c2c(c(=N)c3c1CCC3)CCC2,0.642%
14,Cc1ccc(Cl)c(OCC(=O)NCc2ccco2)c1,1.03%
15,CCN1CCCC1CNC(=O)C(=O)Nc1ccccc1 (stereo not drawn),-9.35%
16,COC(=O)[C@@]1(Cc2ccc(F)cc2)[C@H]2c3cc(C(=O)N4CCCC4)n(CCO)c3C[C@H]2CN1C(=O)c1ccccc1,-51.4%
17,Cc1ccc(C)c(-n2cc(CN3CCNC(=O)CC3)c(-c3ccccc3)n2)c1,-43.5%
18,CCC(C)(C)NC(=O)CN(C(=O)CNS(=O)(=O)c1ccccc1)c1ccc2c(c1)OCCO2,6.92%
19,Cc1ccc(NCC(O)C(O)C(O)CO)cc1C (stereo not drawn),14.9%
20,COc1cc2c(cc1OC)C(=S)NC1(CCCC1)C2,9.36%
21,CCOc1ccc(NC(=O)c2ccc(-c3csc(C)n3)cc2)cc1,16.5%
